Bioassay records from PubChem.
CRFBP-R2 agonist: CRF-BP/CRF-R2 complex agonism; 350,000 compounds, 0.46% hits; activation, % at 13.2 µM; HEK293 CRF-R2/CRF-BP, calcium dye fluorescence (FLIPR); percent of saturating CRF peptide response;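 active = activation of at least 50%, plus an integration ratio under a set limit after plate pattern correction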;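 note: plate controls were neutral control wells without compound for no effect and CRF at EC100 for full effect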
TMEM16A act: activators or potentiators of mouse TMEM16A chloride channel; Q8BHY3; HEK293 TMEM16A/YFP-H148Q/I152L, iodide quench fluorescence; stronger effect = lower value; B-score at 10 µM; 340,000 compounds, 0.3% hits;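 active = fluorescence-ratio B-score plate-corrected deviation score at least 3 library SD below zero, with starting fluorescence score within 5 deviations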;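 note: channel opened by trigger with iodide after compound preincubation; score built on the fluorescence ratio of max minus min over baseline; more negative score means more quench and so TMEM16A activation or potentiation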
NR3A LBD binder: NR3A (human) ligand-binding domain modulation; Tm shift relative to glycine control, % at 25 µM; AID 1259313; 340,000 compounds, 2.5% hits; NR3A LBD differential scanning fluorimetry, Tm shift; 0% = protein alone, 100% = glycine-bound protein;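 active = melting temperature shift of at least 10% of the positive control shift, at one fixed dose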
ANO1 block: mouse TMEM16A channel inhibition, primary screen; HEK293 TMEM16A/YFP iodide influx fluorescence, ionomycin; 310,000 compounds, 1.2% hits; normalized B-score (activity score, 25-100; higher = stronger inhibition) at 10 µM; Q8BHY3; AID 588511;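 active = ratio plate-corrected score three or more library SD toward inhibition, starting fluorescence score within five deviations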;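 note: score derived from kinetic fluorescence span divided by baseline fluorescence per well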
MPTP block: blocks calcium-induced mitochondrial swelling. isolated mouse mitochondria, Ca2+ swelling absorbance, 30 min. inhibition, % at 10 µM. 360,000 compounds, 1.4% hits;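 active = inhibition of 50% or more, scaled per plate between neutral and stimulator controls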;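 note: 0% = DMSO wells given calcium and 100% = 1 mM EGTA wells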
CRFBP-R2 block: CRF-BP/CRF-R2 complex antagonism; HEK293 CRF-R2/CRF-BP, CRF-induced calcium fluorescence; inhibition, % at 11.8 µM; 350,000 compounds, 0.59% hits;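 active = inhibition of the ligand-induced calcium signal above about 50% at the single tested concentration, limit read from the data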
* = called active by the depositor; i = inactive; x = no result given. In the library only some 5.1% were active in any assay of this set; here they are far more common.

SMILES | CRFBP-R2 agonist | TMEM16A act | NR3A LBD binder | ANO1 block | MPTP block | CRFBP-R2 block
O=C(c1ccco1)N1N=C(c2cccs2)CC1c1ccccc1O (stereo unspecified) | -9 | i | -3 | i | 2 | 93*
COc1cc(/C=C(\C#N)C(=O)Nc2ccc3c(c2)OCCO3)ccc1O | 11 | i | 7 | i | 0 | 73*
NC(=O)CSc1nnc(-c2ccc(S(=O)(=O)N3CCCC3)cc2)n1Cc1ccco1 | 2 | i | 11* | i | 0 | -6
COc1cccc(-c2c(C(=O)N/N=C/c3cccnc3)nnn2-c2nonc2N)c1 | 0 | -37* | 1 | i | 0 | -8
CCOC(=O)c1c(C)n(OCc2ccccc2)c2ccc3nonc3c12 | -1 | i | 1 | i | 2 | 53*
CC(C(=O)Nc1cccnc1)c1ccc([N+](=O)[O-])cc1 (stereo unspecified) | 1 | i | -1 | i | 0 | 12
COc1ccc(S(=O)(=O)NC(=O)C2(C)CCN2C(=O)CC2CC2)cc1 (stereo unspecified) | x | x | x | x | -1 | x
C[N+]1(C)CCC(=C(c2ccccc2)c2ccccc2)CC1 | -1 | i | -1 | i | -1 | -5
O=C(N/N=C/c1ccc(O)c(O)c1)c1cccc(S(=O)(=O)N2CCCCC2)c1 | 4 | i | -7 | i | -2 | 2
N#Cc1ccc(OS(=O)(=O)c2ccc(-c3ccon3)s2)cc1 | 3 | i | -2 | i | 0 | 40
O=C(Nc1nc(-c2ccccn2)cs1)c1ccc(-c2ccccc2F)o1 | -1 | i | 12* | x | 10 | -4
CCOC(=O)c1cc(S(=O)(=O)Nc2ccc(F)cc2F)cn1C | 0 | i | 0 | i | 0 | 72*
CN(c1ccc(C(=O)N2CCN(Cc3ccc4c(c3)OCO4)CC2)cc1)S(=O)(=O)c1ccccc1 | -3 | i | -13 | i | -3 | 68*
CCOC(=O)c1snc(-c2ccc(F)cc2)c1N | -4 | i | 14* | i | -1 | 12
COc1ccc(S(=O)(=O)Nc2ccc(C)cn2)cc1 | 0 | i | 5 | i | 2 | -19
Cc1cc(C)cc(NC(=O)C2CCCN(c3nccc(C)n3)C2)c1 (stereo unspecified) | 1 | i | 1 | i | -1 | 54*
CCc1nc2c(OCc3cc(Cl)cc(Cl)c3)cccn2c1N(C)C(=O)Nc1ccccc1OC | x | x | x | x | 0 | x
O=C(Nc1cccc(Oc2ccccc2)c1)C1Cc2c(-c3cccc(F)c3)ccnc2O1 (stereo unspecified) | x | x | x | x | 0 | x
CC1CCN(S(=O)(=O)c2ccc(NC(=O)c3ccncc3)cc2)CC1 | 0 | i | 12* | i | -1 | -1
COc1cc(C(=O)OCc2cccc(S(=O)(=O)N3CCOCC3)c2)ccc1OCC(C)C | 0 | i | 0 | x | -2 | 0
Cc1ccc(OCC(=O)Nc2ccncc2)cc1C | 0 | x | x | x | 14 | -1
COc1ccc(C2Nc3ccccc3C(=O)N2c2ccccc2)cc1CSc1ccccn1 (stereo unspecified) | 1 | i | 18* | i | 0 | 58*
O=C(O)c1cnn(-c2nc(-c3ccc(Br)cc3)cs2)c1C(F)(F)F | 0 | i | 0 | i | 1 | 23
O=[N+]([O-])c1ccc(-c2ccc(/C=N/Nc3nc(N4CCCCC4)nc(N4CCCCC4)n3)o2)cc1 | 69* | i | 5 | x | 2 | -114
CCC(c1nnc(SCC(=O)Nc2cccc(S(N)(=O)=O)c2)n1Cc1ccccc1)N(C)C (stereo unspecified) | 0 | i | -2 | i | -1 | 7
CCOC(=O)N1CCc2c(sc(NC(=O)CCS(=O)(=O)c3ccccc3)c2C(N)=O)C1 | 0 | i | -2 | i | 0 | 15
CSc1ccc(/C=C/C(=O)N2CCN(c3ccccn3)CC2)cc1 | -3 | i | 2 | i | -2 | 92*
Cc1ccc(NC(=O)c2ccc(CNS(=O)(=O)c3cccc(C(F)(F)F)c3)cc2)cc1 | 2 | i | 11* | i | 0 | -9
O=C(OCCC12CC3CC(CC(C3)C1)C2)c1ccc(NCc2cc(O)ccc2O)cc1 | 4 | i | 27* | x | 1 | -30
COc1cccc(/C=N/NC(=O)c2ccc([N+](=O)[O-])cc2Cl)c1O | 2 | i | -1 | i | 2 | 3
